# Reference: PubChem BioAssay (Tox21)
# Inconclusive results are not listed. A number with no mark means an inactive call. Calls follow the shape of the dose curve; as a rule, active = well fitted cell-killing curve with a large enough effect in the repeat runs; inconclusive = weak or mixed curves; inactive = flat fitted curve, though single readings scatter.
# Assay: qHTS assay to identify small molecule antagonists of the estrogen receptor beta (ER-beta) signaling pathway - cell viability counter screen (AID 1259382); also: nearly all actives have a fitted effect of over 55% in size
# Conditions: ER-beta-UAS-bla HEK293T viability, CellTiter-Glo luminescence, 16 h; series mostly up to 92.4 µM; activity change, negative = cytotoxicity: at the top concentration
# Source text: U.S. Tox21 Program National Center for Advancing Translational Sciences [NCATS] NIH Chemical Genomics Center [NCGC] U.S. Environmental Protection Agency [EPA] National Institutes of Environmental Health Sciences [NIEHS] National Toxicology Program [NTP] U.S. Food and Drug Administration [FDA] Tox21 Assay Overview: Estrogen receptor (ER), a nuclear hormone receptor, plays an important role in development, metabolic homeostasis and reproduction. Two subtypes of ER, ER-alpha and ER-beta, have similar expression patterns with some uniqueness in both types. Endocrine disrupting chemicals (EDCs) and their interactions with steroid hormone receptors like ER causes disruption of normal endocrine function. To identify the compounds that inhibit ER signaling, an ER-beta-UAS-bla GripTite cell line (Life Technologies, Madison, WI, USA) containing a beta-lactamase reporter gene under the control of an UAS response element was used to screen Tox21 10K compound library. The cytotoxicity of the Tox21 compound library against the ER-beta-bla cell line was tested in parallel by measuring the cell viability using CellTiter-Glo assay in the same wells.
# Tox21 Assay Protocol Summary: ER-beta-UAS-bla HEK293T cells were dispensed at 2,000 cells/4 uL of assay medium containing 2% charcoal stripped FBS per well into black wall/clear-bottom 1536-well plates using a Multidrop Combi (ThermoFisher Scientific, Waltham, MA) dispenser. After the assay plates were incubated at a 37C and 5% CO2 for 6 hr, 23 nL of compounds dissolved in DMSO, positive controls or DMSO only was transferred to the assay plate by a Pintool station (Kalypsys, San Diego, CA), followed by addition of 1 uL (1nM as final concentration) of 17-beta-estradiol (E2) in assay medium using a Flying Reagent Dispenser (FRD, Aurora Discovery, San Diego, CA). The plates were incubated at 37C and 5% CO2 for 16 hr. Then 1 uL of LiveBLAzer B/G FRET substrate was added using a Flying Reagent Dispenser, the plates were incubated at room temperature for 2 hours, and fluorescence intensity was measured by an Envision plate reader (PerkinElmer, Shelton, CT). For cell viability readout that measures cytotoxicity, 4 uL/well of CellTiter-Glo reagent was added into the assay plates using a FRD. After 30 min incubation at room temperature, the luminescence intensity in the plates was measured using a ViewLux (PerkinElmer) plate reader.
# % is scaled to controls: 0 for no effect and ±100 for the full control effect.
row,Structure (SMILES),"activity change, negative = cytotoxicity"
1,Nc1nc(F)nc2c1ncn2[C@@H]1O[C@H](CO)[C@@H](O)[C@@H]1O,4.72% [at 42.5 µM]
2,C1C2OC2C2C1C1CC2C2OC12 (stereo not given),8.35%
3,CCOC(=O)Nc1ccc2c(c1)N(C(=O)CCN1CCOCC1)c1ccccc1S2,-5.86% [at 42.5 µM]
4,N[C@@H](CS)C(=O)O,4.34%
5,Cc1ccccc1C(=O)O,1.96%
6,COC(C(=O)O)c1ccccc1 (stereo not given),0.48%
7,CC(C=O)Cc1ccc(C(C)C)cc1 (stereo not given),2.49%
8,CCCCCCCCC=O,0.691%
9,CCC(=O)/C=C/c1ccc(OC)cc1,5.87%
10,OCC(CO)(CO)COCC(CO)(CO)CO,-1.48%
11,COC[C@H](c1ccc(C(F)(F)F)cc1)N1CCN(C2(C)CCN(C(=O)c3c(C)ncnc3C)CC2)C[C@H]1C,-16.4% [at 42.5 µM]
12,Cn1cnc2c(=O)[nH]c(N)nc21,1.49%
13,CCC(C)(C)C1CCC(OC)CC1 (stereo not given),0.921%
14,COc1cccc(OC)c1,-0.569%
15,[O-][N+](=Nc1ccccc1)c1ccccc1,1.5%
16,C/C=C1\C(=O)C[C@H]2[C@@H]3CCC4=CC(=O)CC[C@]4(C)[C@H]3CC[C@]12C,-3.64% [at 42.5 µM]
17,CC(C)c1cccc(C(C)C)c1N,5.82%
18,Oc1cc(O)c2c(c1)O[C@H](c1ccc(O)c(O)c1)[C@H](O)C2,2.84% [at 42.5 µM]
19,c1ccc2cnncc2c1,-6.58%
20,CC1=CC(C)C(C=O)C(C)C1 (stereo not given),6.22%

row,Structure (SMILES),"activity change, negative = cytotoxicity"
1,CCCC(C)CO (stereo not given),6.82%
2,CCN(CC)C(=O)c1ccc(O)c(OC)c1,-2.11% [at 42.5 µM]
3,CC/C=C\C#N,0.179%
4,O=[N+]([O-])c1ccc(Oc2ccc([N+](=O)[O-])cc2)cc1,4.58%
5,COc1cccc(Br)c1,-0.342%
6,CC(C)CCOC(=O)CC(C)C,11%
7,Cc1cc(C)c(NC(=O)CN(CC(=O)O)CC(=O)O)c(C)c1Br,9.82% [at 42.5 µM]
8,NS(=O)(=O)c1cc2c(cc1C(F)(F)F)NC(Cc1ccccc1)NS2(=O)=O (stereo not given),13% [at 42.5 µM]
9,NC(CS)C(=O)O (stereo not given),6.09% [at 42.5 µM]
10,CCO[Si](CCCN=C=O)(OCC)OCC,-0.847%
11,CC1=CCC2C(C1)C2(C)C (stereo not given),-6.48%
12,Cc1nccn1CC1CCc2c(c3ccccc3n2C)C1=O (stereo not given),-16.2% [at 42.5 µM]
13,COc1ccc(N=[N+]([O-])c2ccc(OC)cc2)cc1,2.33%
14,CCC(C)OC(=O)N1CCCCC1CCO (stereo not given),2.44%
15,CC1(C)OC(=O)Nc2ccc(Br)cc21,-0.981% [at 42.5 µM]
16,CC12CCC(CC1=O)C2(C)C (stereo not given),13.3%
17,CCCCCN(CCCCC)C(=O)C(CCC(=O)O)NC(=O)c1ccc(Cl)c(Cl)c1 (stereo not given),-16.6% [at 42.5 µM]
18,CCC(=O)Nc1cccc(N)c1,-0.669%
19,CC(C)[C@H](N)C(=O)OCCOCn1cnc2c(=O)[nH]c(N)nc21,1.63% [at 42.5 µM]
20,CSc1nc(NC2CC2)nc(NC(C)(C)C)n1,-3.35%
